Results reported in PubChem BioAssay AID720514 (Broad Institute, 2013).
Screen size: about 2,100 compounds; about 300 (14%) were called active. Inconclusive results (about 2%) are left out.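 How the source made its calls: active means every replicate test run called active, with the signal falling and half-maximal concentration within twice the top valid dose; inconclusive means the replicate test runs disagree in their calls; inactive means every test run inactive, including effects in the opposite direction.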 A selection follows. Measured potencies and affinities stand elsewhere.

Test: reduced cellular PGC1a acetyl-lysine signal – cell-based, cherry-picked samples, dose response (AID 720514);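 further: 0% = neutral control wells and -100% = positive control wells; actives lower the acetylation signal so they count as inhibitors of PGC1a acetylation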
Settings: U2OS PGC1a acetylation, AlphaLISA, overnight; series mostly up to 19.5 µM; activity change, negative = inhibition: at the top concentration

Activity change, negative = inhibition, inactive:
CCC(C)(C)n1nnnc1C(c1ccccc1OC)N1CCSCC1 (centres undefined) 97.3%
CC(NS(=O)(=O)c1ccccc1Cl)C1CC2CCC1C2 (centres undefined) 144%
C/C=C(/C)C(=O)O[C@@H]1c2cc(OC)c(OC)c(OC)c2-c2c(cc3c(c2OC)OCO3)C[C@H](C)[C@]1(C)O 111% [at 5 µM]
O=C(CCc1nc2ccccc2c(=O)[nH]1)Nc1ccc(N2CCCCC2)cc1 77.8%
Cn1ncc(C(=O)Nc2ccc(Cl)cc2)c1C(F)(F)F 17.4%
COc1cccc(N(CC(=O)NCc2cccnc2)S(C)(=O)=O)c1 57.6%
O=C(NCc1cccnc1)c1ccc(NC(=O)c2ccc(Br)cc2)cc1 240%
O=C(CCCc1nc(-c2ccccc2Cl)no1)NCc1cccnc1 124% [at 10 µM]
O=C(NCc1ccccc1)C1Cc2c(-c3ccc(Cl)cc3)ccnc2O1 (centres undefined) 40.4%
O=C(Cc1ccc(Cl)cc1)c1c[nH]c(C(=O)NCc2cccnc2)c1 94.9%
O=C(CCCCCN1C(=O)c2cccc3cccc(c23)C1=O)NCc1cccnc1 237%
CN(C)CC(O)c1ccc(C=Cc2ccc(Cl)cc2)cc1 (centres undefined) 40% [at 5 µM]
CC(=O)Nc1ccc(NC(=O)CN(c2cccc([N+](=O)[O-])c2)S(C)(=O)=O)cc1 251%
COc1ccc(CCn2c(-c3ccc(OC)cc3)nc3c(c(=O)c4ccccc4n3C)c2=O)cc1 44.1% [at 10 µM]
COc1ccccc1/C=C1\SC(=O)N(CCC(=O)NCCCn2ccnc2)C1=O 145% [at 10 µM]
CCN(CC)C(=O)CSc1nnc2nnc3cc(Cl)ccc3n12 43.8%
COC(=O)c1ccc(NC(=O)c2cccnc2)cc1 224% [at 10 µM]
COc1ccccc1NC(=O)c1ccc(NC(=O)CNC(=O)c2ccc(OC)c(OC)c2)cc1 42.6%
COc1ccc(-c2csc3nc(C)nc(N4CCC(C)CC4)c23)cc1OC 76.6%
COc1ccc(Nc2nnc(-c3ccc(C(N)=O)cc3)c3ccccc23)cc1 160%
COc1ccc(Nc2nnc(C)c3ccccc23)cc1 103%
O=C(Cc1ccccc1)Nc1cccc(-c2nc3ncccc3o2)c1 67.1%
CC1CC(NS(=O)(=O)c2cccs2)CC(C)(C)C1 (centres undefined) 194%
Nc1c(C(=O)Nc2ccccc2)sc2ncc([N+](=O)[O-])cc12 63.9%
COc1ccc(Nc2nc(N)c(C(=O)c3ccc(OC)cc3)s2)cc1 47.2%
OC1CCCC1NCc1ccnc2cc(Cl)ccc12 (centres undefined) 217%
Cc1ccc(Nc2nnc(C)c3ccccc23)c(C)c1 71.2%
COc1ccc(OC)c(C(=O)/C=C/c2ccccc2C(F)(F)F)c1 89.2%
C[C@@H]1CN([C@H](C)CO)C(=O)c2c(c3ccccc3n2C)-c2ccccc2CO[C@@H]1CN(C)C(=O)Nc1cccc(C(F)(F)F)c1 80.6%
COc1cc(-c2cnc3c(NC(C)=O)cc(-c4ccccc4CN(C)C)cn23)cc(OC)c1OC 70%
Cn1c(CN2CCCC2)nc2cc(NC(=O)COc3ccc(Cl)cc3)ccc21 35.3%
C=CCS(=O)(=O)c1nc2ccccc2s1 95.6% [at 10 µM]
Cc1cc(C)nc(NC(=O)c2c(-c3ccccc3Cl)noc2C)n1 49.6%
COc1cc(-c2nnn(CC#N)n2)ccc1OCc1ccccc1 376%
COc1ccc(-c2cc(-c3ccccc3O)[nH]n2)cc1OC 80.7%
O=C(Nc1ccccc1)C1=C[C@@H](c2ccc(C(F)(F)F)cc2)C[C@@H](OCc2ccc(CO)cc2)O1 107%
O=C(C1CCC1)N1CCN(S(=O)(=O)c2ccccc2)CC1 90.3% [at 10 µM]
COc1ccccc1NC(=O)N1C[C@@H]2N[C@H](C1)C2c1ccc(/C=C/c2ccccc2)cc1 (some centres undefined) 42.9% [at 10 µM]
COC(=O)C[C@H]1c2cc(C(F)(F)F)ccc2S(=O)(=O)N1Cc1ccc(OC)cc1 62.4%
Cc1nnc(NCc2ccccc2)c2ccccc12 123%
O=C(CC1CC1)N[C@H]1CC[C@H](CCNS(=O)(=O)c2ccc(Cl)cc2)O[C@H]1CO 42.8%
CC(=O)c1cc(-c2ccccc2)n(CCC(=O)NC2CCCCC2)c1C 58.1%
O=C(c1cc(C2CC2)on1)N1CCCC(N2CCN(c3cccc(C(F)(F)F)c3)CC2)C1 (centres undefined) 45.6%
COc1cc2cc(-c3ccc(O)cc3O)nc(C)c2cc1OC 19.4%
O=C(Cc1ccccc1)N1CCN(c2ccc([N+](=O)[O-])cc2)CC1 148%
Cc1ccc(C(=O)N2CCN(c3ccc(NC(=O)c4ccc(Br)o4)cc3)CC2)cc1 131%
O=C(CN1CCC(n2nnc3cc(F)ccc32)CC1)NCc1ccco1 103%
C[C@@H]1CN([C@@H](C)CO)C(=O)c2c(c3ccccc3n2C)-c2ccccc2CO[C@@H]1CN(C)C(=O)Nc1ccc(F)cc1 137%
Cc1cc(C)c2nc(N(CCCN(C)C)C(=O)c3ccc(S(=O)(=O)N4CCCCCC4)cc3)sc2c1 96% [at 10 µM]
CN1c2ccccc2C2(C)CCCC3=Cc4cccc([N+](=O)[O-])c4OC312 (centres undefined) 99.6%
Cc1cccc(C(=O)Nc2ccc(C(=O)/C=C/c3cccnc3)cc2)c1 123% [at 10 µM]
O=C(Cc1ccccc1)Nc1ccc(NC(=O)c2cccs2)cc1 176%
O=C(CS(=O)CC(=O)Nc1cccc2c1CCCC2)Nc1ccc(F)cc1 (centres undefined) 107%
Clc1ccc(-c2nnc(-c3ccccc3)nc2N2CCSCC2)cc1 44.6%
CNC(=O)c1nnsc1S(=O)c1ccc(Cl)cc1 (centres undefined) 47.6% [at 10 µM]
Nc1c(C(=O)Nc2ccccc2)c2nc3ccccc3nc2n1CCCN1CCOCC1 67.9% [at 10 µM]
CC(=O)NC(c1cccc(F)c1)c1nc(-c2cccc(C(C)C)c2)cs1 (centres undefined) 41%
COc1cc2nc(SCc3c(C)noc3C)n(CCC3=CCCCC3)c(=O)c2cc1OC 106%
c1ccc(N2CCN(c3ccccc3)C2c2ccncc2)cc1 55.4%
CCC(CC)C(=O)c1c[nH]c(C(=O)NCc2ccccc2)c1 126%
CCOC(=O)C1CCCN(S(=O)(=O)c2ccc3c(c2)NC(=O)CO3)C1 (centres undefined) 150%
CCOc1ccc2c(c1)C(C)=CC(C)(C)N2S(=O)(=O)c1ccc(C)cc1 41.8% [at 10 µM]
O=C1CC(Sc2nnc(-c3ccccc3O)o2)C(=O)N1c1ccccc1 (centres undefined) 49.7% [at 10 µM]
CCOC(=O)c1[nH]c(C)c(C(=O)Nc2cc(OC)ccc2OC)c1C 50.2%
CC(=O)c1ccc(N2CCN(c3ccc(S(=O)(=O)NCCCN(C)C)cc3[N+](=O)[O-])CC2)cc1 140% [at 10 µM]
CC(=O)c1ccc(N2CCN(c3ccc(S(=O)(=O)NCCN(C)C)cc3[N+](=O)[O-])CC2)cc1 79.5%
Cc1c(C(=O)NCCSCc2c(F)cccc2Cl)cnn1-c1ccc(Cl)cc1 111%
CC1CN(S(=O)(=O)c2ccc(C(=O)NCCCn3ccnc3)cc2)CC(C)O1 (centres undefined) 293%
CCN(CC)CC(=O)N1c2ccccc2CCc2ccc(NC(=O)c3cc(OC)c(OC)c(OC)c3)cc21 49.2%
O=C(c1cccc([N+](=O)[O-])c1)N1CCc2ccccc21 48%
CC(C)(C)c1ccc(NC(=O)N2CCN(c3ccc([N+](=O)[O-])cn3)CC2)cc1 138%
C[C@@H]1CCCCO[C@@H](CN(C)CC2CC2)[C@H](C)CN([C@H](C)CO)C(=O)c2cc(NS(=O)(=O)c3ccccc3)ccc2O1 39.4%
Cc1ccc(S(=O)(=O)Nc2ccc3c(c2)C(=O)N([C@@H](C)CO)C[C@@H](C)[C@H](CN(C)C(=O)Nc2cccc4ccccc24)OCCCC[C@H](C)O3)cc1 58.5%
CNC[C@H]1OCCCC[C@@H](C)Oc2ccc(NS(=O)(=O)c3ccccc3)cc2C(=O)N([C@H](C)CO)C[C@@H]1C 48.2% [at 21 µM]
C[C@@H]1CCCCO[C@@H](CN(C)Cc2ccc(Cl)c(Cl)c2)[C@H](C)CN([C@@H](C)CO)C(=O)c2cc(NC(=O)CCC(F)(F)F)ccc2O1 32.3%
C[C@@H]1CN([C@H](C)CO)C(=O)c2cc(N(C)C)ccc2O[C@@H](C)CCCCO[C@H]1CN(C)C(=O)Cc1ccccc1 77.6%
Cc1noc(C)c1S(=O)(=O)Nc1ccc2c(c1)C(=O)N([C@@H](C)CO)C[C@@H](C)[C@@H](CN(C)Cc1ccc3c(c1)OCO3)OCCCC[C@@H](C)O2 52%
Cc1noc(C)c1S(=O)(=O)Nc1ccc2c(c1)C(=O)N([C@H](C)CO)C[C@H](C)[C@H](CN(C)C(=O)c1ccncc1)OCCCC[C@@H](C)O2 23.5%
O=C(OCc1nc2ccsc2c(=O)[nH]1)c1cccc(S(=O)(=O)N2CCOCC2)c1 5.56%
NCC[C@H]1CC[C@@H](NC(=O)C2CCCCC2)[C@@H](CO)O1 27.4%
O=C(C[C@H]1CC[C@H]2[C@@H](COC[C@@H](O)CN2C(=O)c2cc(Cl)cc(Cl)c2)O1)N1CCc2ccccc2C1 79.8%
CCc1nnc(NC(=O)Cc2ccc(S(=O)(=O)N3CCCCC3)cc2)s1 44%
COc1ccc(NC(=O)Cn2ncc(Cl)c(Cl)c2=O)cc1S(=O)(=O)N1CCOCC1 67.1% [at 10 µM]
N#Cc1ccccc1COC(=O)c1ccc2c(c1)OCCO2 163%
Fc1ccc(-c2nn3c(C4COc5ccccc5O4)nnc3s2)cc1 (centres undefined) 135%
COc1ccc2c(c1)C(C)=CC(C)(C)N2S(=O)(=O)c1ccc(Br)cc1 49.3% [at 10 µM]
OC(COc1ccc(CNCCc2ccc(C(F)(F)F)cc2)cc1)CN1CCCCC1 (centres undefined) 33.5%
CC1(C)CC(=O)C2=C(C1)Nc1ccccc1N1C(=O)c3ccccc3C21 (centres undefined) 65.3%
O=C(NCc1csc(-c2cccs2)n1)c1cccc(Cl)c1 53.2% [at 10 µM]
CN1OC(COC(=O)c2ccccc2)CC1c1ccccc1 (centres undefined) 23.1%
CCC(=O)Nc1ccc(C(=O)Cn2ncc(Cl)c(Cl)c2=O)cc1 69%
O=S(=O)(c1ccccc1)N(CC(F)(F)F)c1ccc(C(O)(C(F)(F)F)C(F)(F)F)cc1 84.8%
COc1ccc(NC(=O)C2(C)Cc3c(-c4cccc(NC(C)=O)c4)ccnc3O2)cc1 (centres undefined) 53.5%
CCOC(=O)C1=CC[C@@H](c2ccccc2)N(S(=O)(=O)c2ccc(C)cc2)[C@H]1c1cccc(OC)c1 58.4%
